This is an account of results in ChEMBL document CHEMBL3988442, “University of Dundee, Small-Polar-MMV Screening Library” (2021).

The test has as its target AMP-activated protein kinase, AMPK (Homo sapiens) (UniProt P54646+O43741+P54619+Q9UGJ0+Q9Y478+Q13131+Q9UGI9). The test can be described thus: AMP-dependent Kinase enzyme assay. An in vitro enzyme assay that detects ADP turnover that is directly proportional to AMPK activity. This uses naive AMPK that is activated during the assay with MK-8722. Further details: scale not given: direction of the effect not stated beside the values. The conditions noted are these: 30 µM. It is filed as functional.
In the case of `Cc1cc(NC(=O)N2CCC[C@@H]2CO)nn1-c1ccccc1Cl`, the Percent Effect stood at 3.2%.

Regarding `CN(Cc1n[nH]c2c1CCC2)C(=O)c1cc(-c2cccn2C)n[nH]1`, the Percent Effect is -16.6%.

As to `CC(=O)Nc1ccc(CNC(=O)CNCc2snnc2C)cc1`, the Percent Effect was -1.84%.

Take `COc1nsc2nc(C3CCCN3C(C)=O)ccc12` (centres undefined): the Percent Effect amounted to 7.38%.

For `Cc1ccc(CNC(=O)NCc2nccn2C)c(OC(C)(C)C)c1`, the Percent Effect came to 11.3%.

Consider `Cc1cc(NC(=O)N2CCC[C@@H]2CO)nn1-c1cccc(Cl)c1`, for which the Percent Effect was -3.24%.

As for `Cc1ccc(CNC(C)(C)c2noc(C(C)(C)C)n2)o1`, the Percent Effect was 0.8%.

With `O=C(NC1CCN(Cc2ccc(F)cc2)CC1)c1ccc2c(c1)CCC2`, the Percent Effect was -2.43%.

On to `CC(=O)N[C@H]1CCO[C@@H](c2cccc(NC(=O)c3cccc(F)c3)c2)C1`, for which the Percent Effect was determined as 6.73%.

Consider `CC(C)NC(=O)CNC(=O)c1csc(Cc2ccccc2F)n1`, for which the Percent Effect is 4.46%.

On to `Cn1ccc(C(=O)N2CCC(Cc3ccc4ncccc4c3)CC2)n1`, for which the Percent Effect is 15.1%.

As to `Cc1cc(=O)[nH]c(-n2nc(-c3ccccc3)cc2N)n1`, the Percent Effect is -11.4%.

For the compound `CC(=O)N[C@H]1CN(S(=O)(=O)N(C)Cc2ccccc2)C[C@@H]1C1CC1`, the Percent Effect came to 1.32%.

Consider `CCc1nnc(CN2CC(n3cccn3)C2)o1`, for which the Percent Effect is -3.56%.

With `COCc1cccc(NCc2cccnc2)c1`, the Percent Effect stood at 0.23%.

Turning to `CN(CCNC(=O)Nc1ccn(C)n1)Cc1ccc(F)cc1`, the Percent Effect worked out at 3.18%.

Turning to `CC(Cn1cncc1-c1cnn(Cc2ccccc2)c1)N1CCCCC1` (centres undefined), the Percent Effect stood at 7.07%.

With `CC(C)c1nc(CN(C)C(=O)[C@H](N)Cc2ccc(Cl)cc2)cs1`, the Percent Effect was found to be 2.32%.

As to `Cc1ccc(-n2cc(CN3CCOCC(CN(C)C)C3)cn2)cc1C` (centres undefined), the Percent Effect is 8.42%.
